The record followed here is PubChem BioAssay (NCI).

The structures appear in SMILES notation. This is part of a sample that, as a whole, favours compounds with a hit. Of some 79,000 tested, about 15% had one in any assay. Unmarked numbers belong to inactive results. Rule as the data show it: active = growth inhibition above about 70%; inactive = the rest.

A short description of the test: NCI Yeast Anticancer Drug Screen. Data for the bub3 strain (AID 167). The settings on record: S. cerevisiae bub3 mutant strain, at 50.0 µM, active compounds read high. The procedure, abridged: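 Screening used yeast with an engineered genetic alteration affecting cell cycle control. Compound-exposed cultures were compared with vehicle cultures, and reduced growth was taken as inhibition.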
Regarding `Cc1ccc(C(N)=O)cc1`, the growth inhibition is 17.9%. As for `O=C1CC2(CCN(Cc3ccccc3)CC2)C(=O)N1N1CCCCC1`, the figure is 43.8%; as for `O=[N+]([O-])c1ccc(SN2CCCCC2CC2CCCCC2)c([N+](=O)[O-])c1` (stereo not drawn), 1.3%. On to `O=P(OC1=NCCN1Cc1ccccc1)(OC1=NCCN1Cc1ccccc1)N1CC1`, for which the growth inhibition was 3.75%. Under `Nc1ccc(N(C(=O)c2ccccc2)C(=O)c2ccccc2)c(-c2ccccc2)c1` stands 11.1%. As to `C[C@@H](CC(=O)O)OC1OC(COC(=O)C(C)(C)C)C(OC(=O)C(C)(C)C)C(OC(=O)C(C)(C)C)C1OC(=O)C(C)(C)C` (stereo partly drawn), the growth inhibition was -15.5%.

Take `OCCNCc1cccc(-c2ccccc2)c1O`: the growth inhibition is 8.2%. Under `Cc1ccc2cccnc2c1` stands 2.85%; under `NCCNC(=O)c1ccccc1`, -7.95%; under `COC(=O)N1N=C(c2ccccc2)C(C(=O)OC)(C(=O)OC)c2ccccc21`, 20.2%. As for `CCOP(=O)(OCC)C(Cc1cn(S(=O)(=O)c2ccc(C)cc2)cn1)C(=O)O` (stereo not drawn), the growth inhibition is 21.4%. As for `O=C(O)c1cc(C(=O)O)nc(C(=O)O)c1`, the figure is 5.7%; as for `NC(=O)N/N=C/c1ccccc1N`, -8.65%. Under `O=C(O)C1OCOC2C(CO)OCOC12` (stereo not drawn) stands -3.6%; under `CC(C)(C)/C(=N\O)c1ccccc1`, -17.4%; under `CN(C)CCN(C)CC(C)(C)C(=O)/C=C/c1ccccc1`, -7.15%. Under `CC(c1ccccc1)C1(C)NC(=O)NC1=O` (stereo not drawn) stands 6.55%. As for `CC(=O)OCCn1c([N+](=O)[O-])cnc1/C=[N+](/C)[O-]`, the growth inhibition is 9.85%.
